# Assay results taken from PubChem BioAssay (NCI).
# About 79,000 compounds went through this panel and 15% of them were active in at least one assay; those are over-represented in the sample as a whole. A number with no mark means an inactive call. The source made the active and inactive calls. No stated cut-off is given here; in the data, active means growth inhibition above about 70%; inactive means the rest.
# Columns and labels:
# [1] = NCI Yeast Anticancer Drug Screen. Data for the rad52 strain (AID 147);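 further: 0% = growth of vehicle-treated control cultures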; details: S. cerevisiae rad52 mutant growth inhibition, stronger effect = higher value
# In short: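 Screen used a yeast mutant impaired in DNA repair. After compound exposure, growth was measured. Values reflect inhibition compared with vehicle-treated cells.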
# [2] = NCI Yeast Anticancer Drug Screen. Data for the wt1 strain (AID 149);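 further: 0% = growth of vehicle-treated wt1 cultures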; details: S. cerevisiae wt1 strain (SPY 50644) growth inhibition, stronger effect = higher value
# In short: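 Readout: yeast growth inhibition, normalised to vehicle controls, in the wt1 strain exposed to test compounds.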
# [3] = NCI Yeast Anticancer Drug Screen. Data for the rad50EPP+ strain (AID 151);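 further: 0% = growth of vehicle-treated control cultures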; details: S. cerevisiae rad50 mutant strain, stronger effect = higher value
# In short: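 Exposing the rad50EPP+ strain to each compound, growth was compared with vehicle-only cultures to give inhibition.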
# [4] = NCI Yeast Anticancer Drug Screen. Data for the mgt1 strain (AID 153); details: S. cerevisiae mgt1 mutant growth inhibition, stronger effect = higher value
# In short: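 Genetically defined yeast (mgt1) treated with compound; inhibition of growth expressed against vehicle-treated controls.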
# [5] = NCI Yeast Anticancer Drug Screen. Data for the rad50 strain (AID 155);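 further: 0% = growth of vehicle-only cultures of the same strain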; details: S. cerevisiae rad50 strain growth inhibition, stronger effect = higher value
# In short: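 Compounds were tested on a yeast strain with an engineered DNA damage repair alteration; the reported value is growth inhibition normalised to vehicle treatment.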
# [6] = NCI Yeast Anticancer Drug Screen. Data for the mec2-1 strain (AID 157); details: S. cerevisiae mec2-1 strain, stronger effect = higher value
# In short: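 Readout is yeast growth inhibition, normalised to vehicle-treated controls, in the mec2-1 strain exposed to compound.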
# [7] = NCI Yeast Anticancer Drug Screen. Data for the rad14 strain (AID 159);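 further: 0% = growth of vehicle-treated control cultures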; details: S. cerevisiae rad14 strain growth inhibition, stronger effect = higher value
# In short: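 Compound-treated yeast with a defined DNA-repair lesion; growth inhibition normalised to vehicle-treated cultures.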
# [8] = NCI Yeast Anticancer Drug Screen. Data for the sgs1 mgt1 strain (AID 161);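 further: 0% = growth of cultures given vehicle only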; details: S. cerevisiae sgs1 mgt1 strain, stronger effect = higher value
# In short: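 Growth of a repair-deficient yeast mutant was monitored after compound treatment and expressed as inhibition relative to vehicle-treated cultures.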
# [9] = NCI Yeast Anticancer Drug Screen. Data for the CLN2oe strain (AID 163);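 further: 0% = growth of vehicle-only control cultures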; details: S. cerevisiae CLN2oe strain, stronger effect = higher value
# In short: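 Values reflect how much compound exposure reduced yeast growth, referenced to vehicle-exposed cells. Assay organism is a strain with a defined genetic change affecting cell-cycle control.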
# [10] = NCI Yeast Anticancer Drug Screen. Data for the bub3 strain (AID 167); details: S. cerevisiae bub3 mutant strain, stronger effect = higher value
# In short: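 Growth of a checkpoint-deficient yeast mutant is measured after compound exposure. Values represent inhibition relative to vehicle.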
# [11] = NCI Yeast Anticancer Drug Screen. Data for the wt2 strain (AID 169);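 further: 0% = growth of vehicle-treated yeast cultures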; details: S. cerevisiae wt2 strain growth inhibition, stronger effect = higher value
# In short: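 Values express reduction in yeast growth under compound treatment, referenced to vehicle-treated cells.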
# [12] = NCI Yeast Anticancer Drug Screen. Data for the mlh1 strain (AID 171);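 further: 0% = growth of vehicle-treated control cultures of the same strain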; details: S. cerevisiae mlh1 strain growth inhibition, stronger effect = higher value
# In short: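 Steps: expose the defined-mutant yeast strain to compound; expose a parallel culture to vehicle; measure growth; express compound effect as inhibition relative to the vehicle culture.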
# [13] = NCI Yeast Anticancer Drug Screen. Data for the sgs1 strain (AID 173);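 further: 0% = growth of vehicle-only control cultures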; details: S. cerevisiae sgs1 mutant, stronger effect = higher value
# In short: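 Treat defined-mutant yeast with compound; measure growth; calculate inhibition relative to vehicle-treated cells.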
# [14] = NCI Yeast Anticancer Drug Screen. Data for the mlh1 rad18 strain (AID 175); details: S. cerevisiae mlh1 rad18 strain growth inhibition, stronger effect = higher value
# In short: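 Test agents were incubated with a yeast strain of defined genotype (DNA damage repair defect). Inhibition of growth was derived by comparison with vehicle-exposed cultures.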
# [15] = NCI Yeast Anticancer Drug Screen. Data for the rad18 strain (AID 177); details: S. cerevisiae rad18 mutant growth inhibition, stronger effect = higher value
# In short: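 A genetically defined yeast mutant impaired in DNA damage repair was treated with test compounds, then its growth was measured against cultures receiving vehicle alone.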
# [16] = at 5.0 µM (retest, dose inferred, filed as 0.5)
# [17] = at 50.0 µM (retest, dose inferred, filed as 5.0)
smiles,measurement,setting,value
COc1cc(OC)c(CSCC(NC(=O)OCC2c3ccccc3-c3ccccc32)C(=O)O)c(OC)c1 (stereo not given),growth inhibition,[1]; at 1.2 µM,0%
same,growth inhibition,[1]; at 3.7 µM,5%
same,growth inhibition,[1]; at 11.0 µM,48%
same,growth inhibition,[1]; at 33.0 µM,97% (active)
same,growth inhibition,[1]; at 100.0 µM,98% (active)
same,growth inhibition,[2]; at 1.2 µM,1%
same,growth inhibition,[2]; at 3.7 µM,9%
same,growth inhibition,[2]; at 11.0 µM,55%
same,growth inhibition,[2]; at 33.0 µM,96% (active)
same,growth inhibition,[2]; at 100.0 µM,99% (active)
same,growth inhibition,[3]; at 1.2 µM,-2%
same,growth inhibition,[3]; at 3.7 µM,-2%
same,growth inhibition,[3]; at 11.0 µM,-1%
same,growth inhibition,[3]; at 33.0 µM,0%
same,growth inhibition,[3]; at 100.0 µM,-3%
same,growth inhibition,[4]; at 1.2 µM,-2%
same,growth inhibition,[4]; at 3.7 µM,8%
same,growth inhibition,[4]; at 11.0 µM,52%
same,growth inhibition,[4]; at 33.0 µM,97% (active)
same,growth inhibition,[4]; at 100.0 µM,98% (active)
same,growth inhibition,[5]; at 1.2 µM,-6%
same,growth inhibition,[5]; at 3.7 µM,-9%
same,growth inhibition,[5]; [16],15%
same,growth inhibition,[5]; at 11.0 µM,43%
same,growth inhibition,[5]; at 33.0 µM,94% (active)
same,growth inhibition,[5]; [17],99% (active)
same,growth inhibition,[5]; at 50.0 µM,98.6% (active)
same,growth inhibition,[5]; at 100.0 µM,98% (active)
same,growth inhibition,[6]; at 1.2 µM,2%
same,growth inhibition,[6]; at 3.7 µM,11%
same,growth inhibition,[6]; [16],12%
same,growth inhibition,[6]; at 11.0 µM,55%
same,growth inhibition,[6]; at 33.0 µM,96% (active)
same,growth inhibition,[6]; [17],99% (active)
same,growth inhibition,[6]; at 50.0 µM,99.2% (active)
same,growth inhibition,[6]; at 100.0 µM,98% (active)
same,growth inhibition,[7]; at 1.2 µM,-2%
same,growth inhibition,[7]; at 3.7 µM,10%
same,growth inhibition,[7]; at 11.0 µM,68%
same,growth inhibition,[7]; at 33.0 µM,96% (active)
same,growth inhibition,[7]; at 100.0 µM,99% (active)
same,growth inhibition,[8]; [16],-4%
same,growth inhibition,[8]; [17],98% (active)
same,growth inhibition,[8]; at 50.0 µM,99% (active)
same,growth inhibition,[9]; at 1.2 µM,0%
same,growth inhibition,[9]; at 3.7 µM,13%
same,growth inhibition,[9]; at 11.0 µM,68%
same,growth inhibition,[9]; at 33.0 µM,99% (active)
same,growth inhibition,[9]; at 100.0 µM,98% (active)
same,growth inhibition,[10]; at 1.2 µM,0%
same,growth inhibition,[10]; at 3.7 µM,10%
same,growth inhibition,[10]; [16],3%
same,growth inhibition,[10]; at 11.0 µM,61%
same,growth inhibition,[10]; at 33.0 µM,95% (active)
same,growth inhibition,[10]; [17],99% (active)
same,growth inhibition,[10]; at 50.0 µM,99.2% (active)
same,growth inhibition,[10]; at 100.0 µM,98% (active)
same,growth inhibition,[11]; at 1.2 µM,-1%
same,growth inhibition,[11]; at 3.7 µM,6%
same,growth inhibition,[11]; at 11.0 µM,58%
same,growth inhibition,[11]; at 33.0 µM,98% (active)
same,growth inhibition,[11]; at 100.0 µM,98% (active)
same,growth inhibition,[12]; at 1.2 µM,3%
same,growth inhibition,[12]; at 3.7 µM,9%
same,growth inhibition,[12]; at 11.0 µM,62%
same,growth inhibition,[12]; at 33.0 µM,97% (active)
same,growth inhibition,[12]; at 100.0 µM,98% (active)
same,growth inhibition,[13]; at 1.2 µM,1%
same,growth inhibition,[13]; at 3.7 µM,9%
same,growth inhibition,[13]; at 11.0 µM,45%
same,growth inhibition,[13]; at 33.0 µM,95% (active)
same,growth inhibition,[13]; at 100.0 µM,98% (active)
same,growth inhibition,[14]; [16],5%
same,growth inhibition,[14]; [17],99% (active)
same,growth inhibition,[14]; at 50.0 µM,98.4% (active)
same,growth inhibition,[15]; at 1.2 µM,0%
same,growth inhibition,[15]; at 3.7 µM,8%
same,growth inhibition,[15]; at 11.0 µM,36%
same,growth inhibition,[15]; at 33.0 µM,96% (active)
same,growth inhibition,[15]; at 100.0 µM,97% (active)
